Compounds without any hit were thinned out: in the full panel of roughly 79,000, 15% have a hit. Calls of active or inactive are those of the source. Rule as the data show it: active = growth inhibition above about 70%; inactive = the rest.
Experiment: NCI Yeast Anticancer Drug Screen. Data for the CLN2oe strain (AID 163);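 also: 0% = growth of vehicle-only control cultures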
Conditions: S. cerevisiae CLN2oe strain, stronger effect = higher value
Description: Growth inhibition of yeast strains with defined genetic alterations is measured as a screen for potential anti-cancer activity. Selected strains with alterations in DNA damage repair or cell cycle control were exposed to compounds and growth inhibition was measured relative to vehicle treated controls. The strain used in this assay is CLN2oe

Measured: growth inhibition

CN(Cc1cnc2nc(N)nc(N)c2n1)c1ccc(C(=O)NC(CCC(=O)O)C(=O)O)c2ccccc12 (stereo not given)
inactive: at 1.2 µM -14% | at 3.7 µM -12% | at 11.0 µM -28% | at 33.0 µM 7% | at 100.0 µM 58%

CCN(CC)CC(O)c1cc(-c2ccc(Cl)cc2)nc2c(-c3ccccc3)cccc12 (stereo not given)
active: at 11.0 µM 98% | at 33.0 µM 97% | at 100.0 µM 94%
inactive: at 1.2 µM 0% | at 3.7 µM 2%

CCc1[nH]nc(C(N)=O)c1N=NN(C)C
inactive: at 1.2 µM -2% | at 3.7 µM -3% | at 11.0 µM 0% | at 33.0 µM 1% | at 100.0 µM 18%

O=C(N/N=C\c1c(Cl)cccc1Cl)N/N=C/c1c(Cl)cccc1Cl
inactive: at 1.2 µM -8% | at 3.7 µM -12% | at 11.0 µM -21% | at 33.0 µM -8% | at 100.0 µM -10%

CCOC(=O)Nc1ccc2c(c1)Cc1ccccc1-2
inactive: at 1.2 µM -9% | at 3.7 µM -12% | at 11.0 µM -13% | at 33.0 µM -12% | at 100.0 µM -7%

CC(C)c1cccc(O)c(=O)c1
inactive: at 1.2 µM 3% | at 3.7 µM 4% | at 11.0 µM 2% | at 33.0 µM 25%
active: at 100.0 µM 98%

c1ccc2c(c1)ccc1c3ccncc3ccc21
active: at 11.0 µM 93% | at 33.0 µM 99% | at 100.0 µM 96%
inactive: at 1.2 µM 0% | at 3.7 µM 13%

O=[N+]([O-])c1cccc2nc3ccccc3c(NCCc3cccc[n+]3[O-])c12
active: at 100.0 µM 86%
inactive: at 1.2 µM -11% | at 3.7 µM -12% | at 11.0 µM 6% | at 33.0 µM 35%

— PubChem BioAssay (NCI)
